Test results published in PubChem BioAssay AID1159580 (chemical genetic matrix, 2015).
“And” between values parts separate entries of the source, which are not always exact repeats. Equal values may be shown once. Hit rate of the full screen: of about 5,500 compounds, about 2,000 (36%) were called active. About 18% were inconclusive and are not listed. Cut-off read from the data, not from the text of the source: active = normalized growth mostly below about 0.91 (no sharp cut-off); inconclusive = no clear call, values can overlap the other calls; inactive = mostly above about 0.92. The list shows a part of the results.

Assay: chemical genetic growth profiling, strain panel (AID 1159580);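 note: tested at 20 µM; growth read once vehicle control cultures reached saturation at 30 °C; 1 = growth at the plate median or of vehicle wells; lower values mean less growth of the strain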
Settings: S. cerevisiae deletion strains, growth OD

Measured: normalized growth

C=Cc1c2[nH]c(c1C)C=c1[nH]c(c(C)c1C=C)=CC1N=C(C=c3[nH]c(c(C)c3CCC(=O)O)=C2)C(CCC(=O)O)=C1C (configuration not stated)
inactive: locus YAL013W, strain DEP1, stronger effect = lower value 0.975 | locus YAL021C, strain ccr4, stronger effect = lower value 0.954 | locus YAL026C, strain drs2, stronger effect = lower value 1.02 | locus YAL030W, strain snc1, stronger effect = lower value 1.03 | locus YBL061C, strain skt5, stronger effect = lower value 1.02 | locus YBR009C, strain hhf1, stronger effect = lower value 1.02 | locus YBR021W, strain FUR4, stronger effect = lower value 1.01 | locus YBR023C, strain chs3, stronger effect = lower value 1.01 | locus YBR171W, strain sec66, stronger effect = lower value 1.08 | locus YBR229C, strain ROT2, stronger effect = lower value 0.961 | locus YBR231C, strain swc5, stronger effect = lower value 1.02 | locus YBR279W, strain paf1, stronger effect = lower value 1.01 | locus YCL011C, strain gbp2, stronger effect = lower value 1.05 | locus YCL016C, strain dcc1, stronger effect = lower value 1 | locus YCL029C, strain bik1, stronger effect = lower value 0.979 | locus YCL061C, strain MRC1, stronger effect = lower value 1.03 | locus YCL069W, strain vba3, stronger effect = lower value 1.02 | locus YCR088W, strain abp1, stronger effect = lower value 1.04 | locus YDL005C, strain med2, stronger effect = lower value 1.01 | locus YDL035C, strain GPR1, stronger effect = lower value 0.975 | locus YDL040C, strain nat1, stronger effect = lower value 0.993 | locus YDL074C, strain BRE1, stronger effect = lower value 0.988 | locus YDL101C, strain DUN1, stronger effect = lower value 0.981 | locus YDL134C, strain PPH21, stronger effect = lower value 0.988 | locus YDL185W, strain tfp1, stronger effect = lower value 0.983 | locus YDL192W, strain arf1, stronger effect = lower value 0.976 | locus YDR001C, strain nth1, stronger effect = lower value 1.03 | locus YDR069C, strain doa4, stronger effect = lower value 1.06 | locus YDR101C, strain arx1, stronger effect = lower value 0.987 | locus YDR137W, strain rgp1, stronger effect = lower value 1 | locus YDR150W, strain NUM1, stronger effect = lower value 0.973 | locus YDR159W, strain sac3, stronger effect = lower value 1.03 | locus YDR162C, strain NBP2, stronger effect = lower value 0.96 | locus YDR195W, strain ref2 1.03 | locus YDR297W, strain sur2, stronger effect = lower value 1.01 | locus YDR318W, strain mcm21, stronger effect = lower value 0.989 | locus YDR334W, strain swr1, stronger effect = lower value 1.04 | locus YDR335W, strain msn5, stronger effect = lower value 1.01 | locus YDR388W, stronger effect = lower value 0.999 | locus YDR392W, strain spt3, stronger effect = lower value 0.909 | locus YDR502C, strain sam2, stronger effect = lower value 0.952 | locus YEL003W, strain gim4, stronger effect = lower value 1.05 | locus YEL037C, strain rad23, stronger effect = lower value 1.02 | locus YEL061C, strain CIN8 (second series), stronger effect = lower value 1.02 | locus YEL061C, strain CIN8, stronger effect = lower value 0.986 | locus YER015W, strain faa2, stronger effect = lower value 1.04 | locus YER016W, strain bim1, stronger effect = lower value 1.02 | locus YER110C, stronger effect = lower value 0.972 | locus YER111C, strain swi4, stronger effect = lower value 1.03 | locus YER155C, strain BEM2 (second series), stronger effect = lower value 1.07 | locus YER155C, strain BEM2, stronger effect = lower value 1 | locus YER167W, strain BCK2, stronger effect = lower value 0.982 | locus YFR010W, strain ubp6, stronger effect = lower value 1.04 | locus YGL078C, strain dbp3, stronger effect = lower value 1.02 | locus YGL086W, strain mad1, stronger effect = lower value 0.938 | locus YGL167C, strain pmr1, stronger effect = lower value 1.02 | locus YGL173C, strain kem1, stronger effect = lower value 1.02 | locus YGL227W, strain vid30, stronger effect = lower value 1.05 | locus YGL240W, strain doc1, stronger effect = lower value 0.977 | locus YGL248W, strain PDE1, stronger effect = lower value 0.995 | locus YGL253W, strain hxk2, stronger effect = lower value 0.988 | locus YGR078C, strain PAC10, stronger effect = lower value 0.994 | locus YGR135W, strain pre9, stronger effect = lower value 0.961 | locus YGR229C, strain SMI1, stronger effect = lower value 0.923 | locus YGR252W, strain gcn5, stronger effect = lower value 1.05 | locus YHR013C, strain ard1, stronger effect = lower value 0.975 | locus YHR027C, strain rpn1, stronger effect = lower value 1.06 | locus YHR030C, strain SLT2, stronger effect = lower value 1 and 1.03 | locus YHR079C, strain IRE1 (second series), stronger effect = lower value 0.99 | locus YHR079C, strain IRE1, stronger effect = lower value 1.07 | locus YHR094C, strain hxt1, stronger effect = lower value 0.996 | locus YHR129C, strain ARP1, stronger effect = lower value 0.995 | locus YHR142W, strain chs7, stronger effect = lower value 0.975 | locus YHR200W, strain rpn10, stronger effect = lower value 0.97 | locus YIL066C, strain RNR3, stronger effect = lower value 0.982 | locus YIL073C, strain SPO22, stronger effect = lower value 1.01 | locus YIL125W, strain kgd1, stronger effect = lower value 1.02 | locus YIR030C, strain dcg1, stronger effect = lower value 0.986 | locus YJL092W, strain hpr5, stronger effect = lower value 1.02 | locus YJL095W, strain BCK1 (second series), stronger effect = lower value 1.02 | locus YJL095W, strain BCK1, stronger effect = lower value 1.02 and 1.01 | locus YJL115W, strain asf1, stronger effect = lower value 1.02 | locus YJL129C, strain trk1, stronger effect = lower value 1.04 | locus YJL134W, strain LCB3, stronger effect = lower value 0.988 | locus YJL154C, strain vps35, stronger effect = lower value 1.02 | locus YJL164C, strain tpk1, stronger effect = lower value 0.968 | locus YJL166W, strain qcr8, stronger effect = lower value 0.945 | locus YJL168C, strain set2, stronger effect = lower value 0.996 | locus YJL187C, strain SWE1 (second series), stronger effect = lower value 1 | locus YJL187C, strain SWE1, stronger effect = lower value 1 | locus YJR043C, strain POL32, stronger effect = lower value 0.962 | locus YJR066W, strain TOR1, stronger effect = lower value 0.995
